Sampled rows, rich in hits. Any-hit rate of the full collection: about 9.3%.
ELG1 genotox: inducers of genotoxicity in HEK293T ELG1-luciferase cells | HEK293T ELG1-luciferase reporter, luminescence, 16 h | Potency, µM (titrated, usually from 46 µM), hits mostly activators | actives 1.3% (n = 330,000) | AID 504466; further: nearly all actives have a fitted effect of over 60% in size
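Quantitative HTS format in 1536-well plates. HEK293T ELG1-luciferase reporter cells receive test compound and are incubated 16 hr at 37 °C, 5% CO2; ONE-Glo added, 30 min room temperature, then luminescence read.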
Rab9 promoter act: Rab9 promoter activation | actives 2.8% (n = 320,000) | Potency, µM (series often up to 9.22 µM), usual class: activators | Huh7 Rab9 promoter-luciferase reporter, luminescence, 24 h | AID 485297; further: nearly all actives have a fitted effect of over 60% in size
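Cell-based reporter: Huh7 stable for Rab9 promoter-driven luciferase, plated in reduced-serum medium with 10% FBS at 1500 cells/well, compound-treated 24 h at 37 °C, luminescence read after 10 min reagent.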
SMN2 splice up: enhancers of SMN2 splice variant expression; HEK293 SMN2-luciferase splicing reporter, luminescence, 30-36 h; Potency, µM (top dose mostly 46.1 µM), most hits filed as activators; actives 2.8% (n = 210,000); AID 1458; further: nearly all actives have a fitted effect of over 55% in size
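HEK293 cells carry an SMN2 […]–luciferase reporter in which exon 7 inclusion puts luciferase in frame. Cells were plated 10-12 h before compound addition, then incubated 30-36 h at 37C. ONE-Glo luminescence was read; sodium butyrate at 4.5 mM final served as control.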
NPC1 prom act: activates the NPC1 promoter; AID 485313; Potency, µM (series often up to 9.22 µM), usual class: activators; actives 2.4% (n = 320,000); Huh7 NPC1 promoter luciferase reporter, 24 h; further: nearly all actives have a fitted effect of over 60% in size
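Compounds in DMSO were transferred onto Huh7 NPC1-luciferase reporter cells pre-incubated 2 h; after 24 h at 37 °C, Amplite reagent was dispensed and luminescence recorded 10 min later.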
ELG1 DNA repair: blocks ELG1-dependent DNA repair in HEK293T cells. HEK293T ELG1-luciferase reporter, luminescence, 16 h; DNA damage induced by 5-fluorouridine. Potency, µM (top dose mostly 46.1 µM), usual class: inhibitors. actives 2.3% (n = 330,000). AID 504467; further: nearly all actives have a fitted effect of over 55% in size
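5-Fluorouridine DNA damage + compound/DMSO, 2,000 cells/well, 16 h, 37 °C/5% CO2. ONE-Glo, 30 min RT, luminescence. Readout = decrease in reporter signal.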
FLuc modulator: firefly luciferase modulation, counter-screen for miR-21 project | AID 588342 | Potency, µM (titrated, usually from 57.5 µM), usual class: inhibitors | purified FLuc, Km substrates, luminescence inhibition | P08659 | actives 6.9% (n = 360,000); further: nearly all actives have a fitted effect of over 55% in size
Target sequence (P08659 whole entry, looked up): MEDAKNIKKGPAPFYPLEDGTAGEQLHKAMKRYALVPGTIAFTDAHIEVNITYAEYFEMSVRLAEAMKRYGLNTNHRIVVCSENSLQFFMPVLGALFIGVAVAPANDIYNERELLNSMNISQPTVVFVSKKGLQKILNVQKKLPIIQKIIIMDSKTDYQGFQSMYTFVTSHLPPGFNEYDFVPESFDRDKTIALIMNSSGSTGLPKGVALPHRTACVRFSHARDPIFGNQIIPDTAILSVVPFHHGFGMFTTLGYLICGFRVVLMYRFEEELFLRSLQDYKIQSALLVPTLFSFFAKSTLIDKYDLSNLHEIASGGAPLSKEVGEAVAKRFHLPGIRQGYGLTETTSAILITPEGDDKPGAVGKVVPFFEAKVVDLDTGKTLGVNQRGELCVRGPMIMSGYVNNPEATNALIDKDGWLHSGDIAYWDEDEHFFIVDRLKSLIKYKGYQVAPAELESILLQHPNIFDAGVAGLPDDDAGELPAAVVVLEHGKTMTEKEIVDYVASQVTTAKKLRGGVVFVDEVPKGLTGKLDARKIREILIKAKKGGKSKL
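Biochemical qHTS of compounds, final roughly 60 µM downward over six points, against 10 nM purified firefly luciferase using Km concentrations of substrates (10 uM D-luciferin, 10 uM ATP) in Tris acetate pH 7.5 buffer; luminescence output.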
Numbers stand for hits; - = inactive; ? = inconclusive; . = not tested or not shown. The call rests on the fitted dose curve; in most records, active means well fitted curve in the direction sought with a large enough effect; inconclusive means small, poorly fitted or top-dose-only effect, or another doubt; inactive means no such curve, though single readings can be large; an effect the other way counts as inactive or inconclusive.

SMILES | ELG1 genotox | Rab9 promoter act | SMN2 splice up | NPC1 prom act | ELG1 DNA repair | FLuc modulator
c1ccc2c(c1)NC1(CCCCC1)n1c-2nc2ccccc21 | ? | - | - | ? | ? | 21µM
COc1ccc(S(=O)(=O)Cc2ccc(C(=O)NC3CC3)o2)cc1 | - | - | - | - | - | -
CC1CCC/C(=N\NC(=O)Nc2ccccc2)C1 (stereo unspecified) | - | - | . | - | - | 15.1µM
CCn1c(SCC(=O)NCc2ccco2)nc2ccccc2c1=O | - | - | . | - | - | -
CC1CCN(S(=O)(=O)c2ccc3c(c2)N(CC(=O)NCCCN2CCCC(C)C2)C(=O)CO3)CC1 (stereo unspecified) | - | - | . | - | ? | -
CCc1ccc(OCC(=O)N/N=C/c2cc([N+](=O)[O-])ccc2N2CCOCC2)cc1 | - | - | - | - | - | ?
Cc1oc2cc3c(C(=O)N4CCCCC4)c(C)oc3cc2c1C(=O)N1CCCCC1 | ? | ? | - | - | ? | 11µM
Cc1nc(C)c(C(=O)Nc2ncc([N+](=O)[O-])s2)o1 | ? | ? | 0.89µM | ? | ? | 1.9µM
Cc1ccc(CNc2ncnc3c2nc2n3CCCC2)cc1 | . | . | . | . | . | -
Cn1ncc2c1ncn1nc(CCc3ccccc3)nc21 | ? | 1.26µM | ? | 0.794µM | ? | 7.57µM
O=C(Nc1cccc(S(=O)(=O)N2CCCCCC2)c1)c1cncc(Br)c1 | - | . | . | . | ? | .
Cn1/c(=N/N=C/c2ccccn2)sc2ccccc21 | ? | 1.1µM | 16µM | 2.2µM | ? | 3.8µM
Cn1c(/N=C/c2ccc3c(c2)OCO3)nc2ccccc21 | - | - | - | - | - | 0.24µM
N/C(=N\OC(=O)c1ccccc1)c1ccn[nH]1 | 10µM | 3.5µM | . | 2.2µM | ? | 6.7µM
O=C(CCSCc1ccccc1Cl)N1CCN(c2ccccn2)CC1 | - | ? | - | ? | ? | 24µM
CCCN(C(=O)NCc1noc2ccc(C)cc12)c1ccc(Cl)c(Cl)c1 | . | . | . | . | . | -
COc1cccc(C(=O)CSc2nc3cccnc3n2C)c1 | - | - | - | - | - | -
Cc1ccn2c(Nc3ccccc3C)c(-c3ccncc3)nc2c1 | - | - | 17.8µM | - | ? | ?
Cc1ccnc(NC(=O)c2ccc(N3C(=O)CCC3=O)cc2)c1 | - | ? | - | ? | ? | 19µM
CCn1c(C)cc(C(=O)COC(=O)c2ccccc2[N+](=O)[O-])c1C | - | . | . | . | ? | .
CCN(CC)S(=O)(=O)c1cccc(-c2nnc(SCCOc3ccc(Cl)cc3)o2)c1 | - | - | - | - | 21µM | -
CCc1ccc(-c2nn[nH]n2)cc1 | - | - | - | - | ? | 13µM
Cc1ccc(-c2csc(N3CCC[C@@H]3C(=O)NCCn3c(-c4ccncc4)nc4ccccc43)n2)cc1 | - | - | . | - | 15µM | -
O=C(O)c1ccc(NC(=O)c2cccc(S(=O)(=O)Nc3ccc(C(=O)O)cc3)c2)cc1 | - | - | . | - | - | ?
Cc1csc(NC(=O)C2CCC(C)(C(=O)O)C2(C)C)n1 (stereo unspecified) | - | - | - | - | - | -
SMILES | ELG1 genotox | Rab9 promoter act | SMN2 splice up | NPC1 prom act | ELG1 DNA repair | FLuc modulator
COc1ccc(CNC(=O)Cn2ncc3c(=O)oc4ccc(C)cc4c32)c(OC)c1 | . | . | - | . | . | -
Cc1c(C)n(CCO)c2ncnc(Nc3ccc(F)cc3)c12 | ? | ? | . | - | ? | 19µM
CCNC(=S)N/N=C/c1ccc(OCC(=O)Nc2ccc(OC)cc2)c(OC)c1 | - | - | - | - | ? | -
Cc1ccc(Cn2nnc3c(=O)[nH]c(C4CCCN(S(=O)(=O)c5ccccc5F)C4)nc32)cc1 (stereo unspecified) | - | - | . | - | ? | -
CCOc1cc(C(N)=O)cc(Br)c1OCC | - | - | - | - | 8.2µM | -
COc1ccc(C(=O)N2CCCC(C(=O)N3CCCCCC3)C2)cc1 (stereo unspecified) | - | - | - | - | - | -
COc1ccc(/C=N/NC(=O)c2ccc3c(c2)OCO3)cc1 | - | - | . | - | ? | 5.4µM
O=C(NCC1CCCO1)c1ccccc1-c1nc(-c2ccccc2F)no1 (stereo unspecified) | - | - | . | - | - | ?
O=C(NCc1ccccn1)c1cc(-c2ccccc2)on1 | ? | ? | ? | - | ? | ?
O=C1C(Cl)=C(N2CCN(Cc3ccccc3)CC2)C(=O)N1Cc1ccccc1 | - | - | - | - | ? | -

High-throughput results (PubChem)
